Laboratory results: PubChem BioAssay AID868 (SRMLSC, 2007)
Out of some 190,000 compounds screened, about 3,500 (1.8%) were called active. The sample holds actives, similar compounds and a random draw of the others, so the mix is not that of the screen.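 How the source made its calls: active means inhibition above a set limit, 3 SD over mean compound inhibition (cut at about 8.4% in these data); inactive means the rest.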

test: inhibitors of the yeast RAM network, primary screen, dse1pr::URA3 reporter, 5-FOA selection (AID 868);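 further: 0% = DMSO-only wells with no growth and 100% = 10 µM 1-NA-PP1 full growth; inhibition rescues growth on 5-FOA so higher OD means more RAM inhibition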; details: S. cerevisiae dse1pr::URA3 reporter, 5-FOA growth OD615, 2 d; at 50 µM; active compounds read high; analog-sensitive cbk1-as2 kinase mutant strain

Structure (SMILES) | inhibition
O=c1oc(/C=C/c2ccccc2)nc2ccccc12 | 1.38% (inactive)
C=CCOC(=O)C1=C(C)OC(N)=C(C#N)C1c1ccc(F)cc1 (stereo unspecified) | 1.6% (inactive)
Cc1cc2ccccc2n1CCC(=O)O | -0.54% (inactive)
CCCC1NC(=S)NC(C)=C1C(C)=O (stereo unspecified) | 1.13% (inactive)
COc1cccc(/C=N/NC(=O)CNC(=O)c2ccc(S(=O)(=O)N3CCOCC3)cc2)c1OC | 1.56% (inactive)
CC(C)CNC(=O)COC(=O)c1ccccc1OCC(=O)Nc1ccc(Br)cc1 | 1.56% (inactive)
Cc1sc2c(c1C)c(=O)n(-c1ccccc1)c(=O)n2CC(=O)NCC1CCCO1 (stereo unspecified) | 1.92% (inactive)
C=CCOC(=O)C1=C(C)NC(SCC(=O)OCC)=C(C#N)C1c1ccc(C)cc1 (stereo unspecified) | 17.7% (active)
CCOc1cc(NS(=O)(=O)c2ccc(OC)cc2)c(OCC)cc1NC(C)=O | 3.5% (inactive)
CCNC(=S)N1CCC(c2nc3cc(C)c(C)cc3[nH]2)CC1 | -0.13% (inactive)
COc1ccc(NC(=O)C2CCCN(S(=O)(=O)c3cccc4cccnc34)C2)cc1 (stereo unspecified) | 9.02% (active)
COc1cccc2cc(/C(C)=N/NC(=O)c3ccco3)oc12 | 1.11% (inactive)
C/C(CC(=O)N1CCN(C=O)CC1)=N\NC(=O)c1ccc(Br)cc1 | 2.35% (inactive)
COc1ccc(/C=C/C(=O)c2ccc(NS(=O)(=O)c3ccc(C)cc3)cc2)cc1O | 11.1% (active)
Cc1cccc(CC(=O)Nc2c3c(nn2-c2cccc(Cl)c2)CS(=O)C3)c1 (stereo unspecified) | 9.78% (active)
CCN1CCN(C(=O)CN(C)S(=O)(=O)c2ccc3ccccc3c2)CC1 | 1.12% (inactive)
Cc1ccc(C(=O)c2c(NC(=O)c3ccncc3)sc3c2CCCC3)cc1 | 1.55% (inactive)
CCCNC(=O)c1c(Cl)cnn1-c1ccc(C)cc1 | -1.52% (inactive)
Cn1c(=O)c2cc(S(=O)(=O)NCCC(=O)Nc3ccc(F)cc3F)ccc2n(C)c1=O | 2.64% (inactive)
COC(=O)Cc1ccc(N(Cc2ccccc2F)S(=O)(=O)c2ccc(Br)cc2)cc1 | 6.05% (inactive)
CCC/C=C(\CCC)C(NC(=O)Cc1ccccc1)c1ccc(C(=O)OC)cc1 (stereo unspecified) | 8.71% (active)
C=CCOCCN(C)C1=NS(=O)(=O)c2ccccc21 | 2.38% (inactive)
CN1C(=O)/C(=N/OC(=O)c2ccccc2Br)c2ccccc21 | 4.91% (inactive)
CC1CC(C)(C)NC(=S)N1CCC(=O)N1CCN(Cc2ccccc2)CC1 (stereo unspecified) | -0.49% (inactive)

Structure (SMILES) | inhibition
C=C(C)CNC(=S)N/N=C/c1ccccc1OCC(=O)O | 0% (inactive)
CSc1c(SCc2ccccc2)cnn(Cc2ccccc2)c1=O | 1.14% (inactive)
CCNc1nc(-c2cc3ccccc3o2)cs1 | 2.09% (inactive)
Cc1ccc(OCCCn2c(=O)oc3ccccc32)cc1 | 0.62% (inactive)
CC(C)CCN1C(=O)c2ccc(C(=O)Nc3cccc(S(N)(=O)=O)c3)cc2C1=O | 9.03% (active)
O=C(COc1ccccc1)NCc1ccc2c(c1)OCO2 | 3.27% (inactive)
CC(=O)c1cc(-c2ccccc2)n(CCC(=O)NC2CCCCCC2)c1C | 8.76% (active)
Cc1ccsc1C1C(C#N)=C(N)OC2=C1C(=O)CC(C)(C)C2 (stereo unspecified) | 1.24% (inactive)
CN1CCN(c2ccc(NC(=O)COc3ccc(Cl)cc3Cl)cc2)CC1 | 1.03% (inactive)
Cc1ccc(SCC(=O)c2cc(C)c(OC(=S)N(C)C)c(C)c2)cc1 | 9.5% (active)
COc1ccc(C)cc1NC(=O)C(Sc1ccccc1)c1ccccc1 (stereo unspecified) | 12% (active)
Cc1ccc(C(C[N+](=O)[O-])c2c(C)cc3ccccn23)cc1 (stereo unspecified) | 5.1% (inactive)
O=C(NCc1ccc(Cl)cc1)NCc1ccc(Cl)cc1 | 2.41% (inactive)
O=C1c2ccccc2C(=O)N1CCC(O)C[N+](=O)[O-] (stereo unspecified) | 1.77% (inactive)
CCOc1ccc(C(=O)Nc2cc(OC)ccc2OC)cc1 | 0.11% (inactive)
CCOc1ccccc1NC(=O)CCc1ccc(C)o1 | 1.75% (inactive)
COc1ccc(CCNC(=O)CCn2c(=O)c3ccccc3n(CC(=O)NCC3CCCO3)c2=O)cc1OC (stereo unspecified) | 4.36% (inactive)
Cc1ccc(C2CC(c3cccc(NS(C)(=O)=O)c3)=NN2S(C)(=O)=O)cc1 (stereo unspecified) | 0.38% (inactive)
COc1ccc(C2OCC3(CO2)SC(=O)NC3=O)cc1OC (stereo unspecified) | 0.64% (inactive)
Nc1nc(-c2sc3nc4c(cc3c2N)CCCC4)nc(N2CCOCC2)n1 | 5.88% (inactive)
CCOC(=O)c1sc2nc(CSCC(=O)OCc3ccc(C(=O)OC)o3)[nH]c(=O)c2c1C | 12.6% (active)
CN(C)CCSc1nc(N)c2c3c(sc2n1)COC(C)(C)C3 | 0.35% (inactive)
COc1ccc(CC(=O)NCc2nnc(SCC(=O)Nc3nccs3)n2C)cc1 | 6.82% (inactive)
NS(=O)(=O)c1ccc(NC(=O)COC(=O)CCc2c[nH]c3ccccc23)cc1 | 1.13% (inactive)

Structure (SMILES) | inhibition
CC(O)C(NS(=O)(=O)c1ccc(Cl)cc1)C(=O)OCc1cc([N+](=O)[O-])cc2c1OCOC2 (stereo unspecified) | 14.1% (active)
O=C(COC(=O)/C=C/c1nc2ccccc2s1)Nc1ccccc1Oc1ccccc1 | 14.3% (active)
O=C(c1cc2sccc2n1Cc1ccc(F)cc1)N1CCc2ccccc21 | 2.22% (inactive)
Cc1ccc(C(=O)/C=C/c2c(C)nn(-c3ccccc3)c2Cl)cc1 | 14.1% (active)
CC(C)(C)NC(=O)COC(=O)c1cc(Br)ccc1Cl | -0.13% (inactive)
Cc1cc(=O)[nH]c(N/N=C/c2c(C)nn(-c3ccccc3Cl)c2Cl)n1 | 1.7% (inactive)
Cc1ccc(Cl)cc1NC(=O)COC(=O)C1CCCCC1 | 1.91% (inactive)
O=C(COC(=O)c1ccccc1C(=O)N1CCN(c2ccccc2)CC1)NCc1ccccc1 | 1.15% (inactive)
CCS(=O)(=O)Nc1ccc(C2=NN(C(C)=O)C(c3cccs3)C2)cc1 (stereo unspecified) | -0.12% (inactive)
COCCn1c(C)cc(C(=O)COC(=O)/C=C/c2cccc(OC)c2)c1C | 8.25% (inactive)
CCc1c(C)sc(NC(=O)c2ccc(Br)o2)c1C(=O)OC | 9.13% (active)
COc1ccc(C(=O)COC(=O)c2ccc3ccccc3n2)cc1 | -0.53% (inactive)
COc1ccc(/C=C2/C(=O)OCc3cc(OC)c(OC)cc32)c(OC)c1 | 7.31% (inactive)
COc1ccc(-n2cnnc2SCC(=O)Nc2cccc([N+](=O)[O-])c2)cc1 | 1.48% (inactive)
COc1cc(C2C(C(=O)c3ccc(C)o3)=C(O)C(=O)N2CCc2ccccc2)ccc1O (stereo unspecified) | 9.49% (active)
FC(F)(F)c1cccc(Cc2noc(CN3CCC(N4CCCCC4)CC3)n2)c1 | 0.6% (inactive)
COc1ccc(-c2noc(CSc3ccc(C)cc3)n2)cc1 | 2.24% (inactive)
O=C(CSc1ccccc1)Nc1nnc(/C=C/c2ccccc2)s1 | 3.72% (inactive)
N#Cc1c(-c2ccc(F)cc2)nc(-c2ccccc2)[nH]c1=O | 1.19% (inactive)
CCOC(=O)C1(CC2CCCCO2)CCN(Cc2nc(-c3cccs3)oc2C)CC1 (stereo unspecified) | 0.26% (inactive)
CCOC(=O)C(NC(C)=O)C(=O)Nc1ccc(OC)cc1 (stereo unspecified) | 1.23% (inactive)
Cc1ncoc1C(=O)N1CCCC(C(=O)c2ccc3c4c(cccc24)CC3)C1 (stereo unspecified) | 1.14% (inactive)
CC(Sc1nnnn1C)C(=O)NC(=O)NC1CCCCC1 (stereo unspecified) | 0.61% (inactive)
Cc1ccc(SCC(=O)Nc2ccc3c(c2)OCCO3)cc1 | 0.6% (inactive)

Structure (SMILES) | inhibition
COc1ccc(C)cc1NC(=O)Nc1ccccc1SC | 3.85% (inactive)
COC(=O)Cc1csc(/N=C/c2c(O)n(-c3cccc(C(F)(F)F)c3)c(=O)c3ccccc23)n1 | 8.86% (active)
Cc1ccc(-c2csc3nnc(SCC(=O)NCc4ccco4)n23)cc1 | 0.13% (inactive)
O=C(OCN1C(=O)c2ccccc2C1=O)/C(=C\c1ccco1)NC(=O)c1ccccc1 | 1.22% (inactive)
O=c1[nH]n2c(-c3ccccc3)nc(O)c2c2ccccc12 | 2.15% (inactive)
CCOc1ccc(Cn2c(SCCCCC#N)nc3c2c(=O)n(C)c(=O)n3C)cc1OCC | 1.06% (inactive)
CCOC(=O)CSc1nnc(-c2cccc(Br)c2)o1 | -0.68% (inactive)
N/C(=N\OC(=O)Cc1ccc([N+](=O)[O-])cc1)c1ccccn1 | 1.23% (inactive)
Cc1c(C(=O)NCCN2C(=O)S/C(=C\c3cccs3)C2=O)cccc1[N+](=O)[O-] | 2.49% (inactive)
O=C(CN1C(=O)CC(c2ccccc2)=Nc2ccccc21)NC1CCCCC1 | 0.45% (inactive)
CC(/C=N/NC(=O)c1ccncc1)=C\c1ccco1 | 1.91% (inactive)
COc1ccccc1Nc1ncnc2c1oc1ccccc12 | 5% (inactive)
CC(C)Cc1nn2c(=O)cc(O)nc2s1 | 1.5% (inactive)
CC(C)(C)[C@H]1C=C(C(=O)NCc2ccccc2)O[C@@H](OCc2ccc(CO)cc2)C1 | 3.51% (inactive)
COc1ccccc1Cn1c(=S)[nH]c2cc(C(=O)N3CCN(C)CC3)ccc2c1=O | 2.83% (inactive)
Cc1nn(-c2ccccc2)c(Cl)c1/C=C/C(=O)c1ccc(O)cc1 | 8.5% (active)
CCc1ccccc1NC(=O)Cc1cn(C)c2ccccc12 | 1.88% (inactive)
CC12CN(NC(=O)c3ccc(Cl)cc3)C3(C#N)CC1CCC23C (stereo unspecified) | -0.13% (inactive)
Cc1cc2[nH]ncc2cc1NC(=S)NC(=O)c1ccccc1 | 3.3% (inactive)
CCCC(C(=O)n1nc(C)cc1C)C(NS(=O)(=O)c1ccc(C)cc1)c1ccccc1 (stereo unspecified) | 11.7% (active)
COc1cc2ccccc2cc1C(=O)Nc1ccc(S(=O)(=O)Nc2cc(C)on2)cc1 | 9.69% (active)
CCOC(=O)/C(C#N)=C/c1ccc(N2CCN(Cc3ccccc3)CC2)cc1 | -1.52% (inactive)
CCc1nc(Nc2ccc3nccnc3c2)c2oc3ccccc3c2n1 | 12.5% (active)
O=[N+]([O-])c1cc(S(=O)(=O)CCCN2CCOCC2)ccc1F | -0.13% (inactive)
